According to PubChem BioAssay AID2284157 (EPA ToxCast):
Activity calls are given as the source filed them. The calls were made as follows: active = hit-call score of the fitted dose curve at least 0.9, where 1 is the maximum; inactive = score below 0.9.

These compounds were tested against human Leukotriene Receptor CysLT1, CYSLTR1 (gene 10800) (UniProt Q9Y271) (assay: ERF_FR_GPCR_hCYSLTR1: Eurofins (ERF) G Protein-Coupled Receptor (GPCR) Radioligand Binding LeadHunter Assay for human Leukotriene Receptor CysLT1 Agonism).
human Leukotriene Receptor CysLT1, CYSLTR1 (gene 10800), sequence (Q9Y271 whole entry, looked up): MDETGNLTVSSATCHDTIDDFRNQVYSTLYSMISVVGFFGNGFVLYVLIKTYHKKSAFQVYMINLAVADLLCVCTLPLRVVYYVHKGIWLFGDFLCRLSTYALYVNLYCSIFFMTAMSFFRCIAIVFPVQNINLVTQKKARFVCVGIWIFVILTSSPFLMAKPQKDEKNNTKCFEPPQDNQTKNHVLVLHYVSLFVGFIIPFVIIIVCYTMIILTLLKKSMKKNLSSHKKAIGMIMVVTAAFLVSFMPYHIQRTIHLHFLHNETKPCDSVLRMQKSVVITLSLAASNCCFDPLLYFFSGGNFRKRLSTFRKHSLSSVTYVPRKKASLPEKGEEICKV
Experimental: ERF_FR_GPCR_hCYSLTR1 is a biochemical, single-readout assay that uses extracted gene-proteins in a cell-free assay. Measurements were taken 1 hour after chemical dosing in a 96-well plate. See CysLT1 Human Leukotriene GPCR Binding (Agonist Radioligand) Assay, Cerep.ERF_FR_GPCR_hCYSLTR1 is an assay component calculated from the ERF_FR_GPCR_hCYSLTR1 assay. It is designed to measure radioligand binding using a type of binding reporter as detected by scintillation counting with radiometry technology.Data from the assay component ERF_FR_GPCR_hCYSLTR1 was analyzed at the assay endpoint, ERF_FR_GPCR_hCYSLTR1, in the positive analysis fitting direction relative to DMSO as the negative control and baseline of activity. Using a type of binding reporter, gain-of-signal activity can be used to understand changes in binding as they relate to gene CYSLTR1. To generalize the intended target to other relatable targets, this assay endpoint is annotated to the gpcr intended target family, where the subfamily is leukotriene.
Human cells are incubated for 60 minutes at room temprature with [3H]LTD4 ligand (0.3 nM) and leukotriene D4 as control inhibitor.Test Sample Requirements: Minimum for 1) Screen: 60 ul of 10 mM stock -OR- 1 mg (pre-weighed) for 10 uM final testing. 2) Dose Response: 90 ul of 10 mM stock -OR- 1 mg (pre-weighed) for a top concentration at 10 uM.

SMILES | AC50
O=C(/C=C/c1ccc(O)cc1)CC(=O)/C=C/c1ccc(O)cc1 | 5 µM (active)
